Experimental data published in the supplement of paper PMC12819154, “High-throughput peptide-centric local stability assay extends protein–ligand identification to membrane proteins, tissues and bacteria” (Nature Structural & Molecular Biology, 2025).

Compound: CN[C@@H]1C[C@H]2O[C@@](C)([C@@H]1OC)n1c3ccccc3c3c4c(c5c6ccccc6n2c5c31)C(=O)NC4 [staurosporine]
Assay: log2 fold change of tryptic peptide abundance, ligand vs vehicle (limited proteolysis) (log2 ratio); higher = more trypsin-susceptible (destabilized)
Details: ligand concentration: 20 uM; sample: mouse liver crude lysate; replicate design: treated separately

Chain of UniProt Q8BGS7 (Q8BGS7 whole entry): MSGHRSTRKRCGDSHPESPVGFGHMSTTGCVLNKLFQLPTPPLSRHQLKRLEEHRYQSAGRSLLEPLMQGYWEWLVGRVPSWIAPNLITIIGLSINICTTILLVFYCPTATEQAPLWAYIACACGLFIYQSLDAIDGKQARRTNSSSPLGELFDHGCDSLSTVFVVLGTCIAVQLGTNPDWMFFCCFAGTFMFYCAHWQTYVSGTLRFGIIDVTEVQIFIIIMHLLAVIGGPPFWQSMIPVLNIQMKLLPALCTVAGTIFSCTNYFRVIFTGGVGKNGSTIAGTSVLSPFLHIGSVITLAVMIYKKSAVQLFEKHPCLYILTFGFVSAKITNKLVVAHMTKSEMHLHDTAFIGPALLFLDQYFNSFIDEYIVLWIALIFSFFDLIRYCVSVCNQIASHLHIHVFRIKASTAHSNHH
Chain of UniProt O70589 (O70589 whole entry): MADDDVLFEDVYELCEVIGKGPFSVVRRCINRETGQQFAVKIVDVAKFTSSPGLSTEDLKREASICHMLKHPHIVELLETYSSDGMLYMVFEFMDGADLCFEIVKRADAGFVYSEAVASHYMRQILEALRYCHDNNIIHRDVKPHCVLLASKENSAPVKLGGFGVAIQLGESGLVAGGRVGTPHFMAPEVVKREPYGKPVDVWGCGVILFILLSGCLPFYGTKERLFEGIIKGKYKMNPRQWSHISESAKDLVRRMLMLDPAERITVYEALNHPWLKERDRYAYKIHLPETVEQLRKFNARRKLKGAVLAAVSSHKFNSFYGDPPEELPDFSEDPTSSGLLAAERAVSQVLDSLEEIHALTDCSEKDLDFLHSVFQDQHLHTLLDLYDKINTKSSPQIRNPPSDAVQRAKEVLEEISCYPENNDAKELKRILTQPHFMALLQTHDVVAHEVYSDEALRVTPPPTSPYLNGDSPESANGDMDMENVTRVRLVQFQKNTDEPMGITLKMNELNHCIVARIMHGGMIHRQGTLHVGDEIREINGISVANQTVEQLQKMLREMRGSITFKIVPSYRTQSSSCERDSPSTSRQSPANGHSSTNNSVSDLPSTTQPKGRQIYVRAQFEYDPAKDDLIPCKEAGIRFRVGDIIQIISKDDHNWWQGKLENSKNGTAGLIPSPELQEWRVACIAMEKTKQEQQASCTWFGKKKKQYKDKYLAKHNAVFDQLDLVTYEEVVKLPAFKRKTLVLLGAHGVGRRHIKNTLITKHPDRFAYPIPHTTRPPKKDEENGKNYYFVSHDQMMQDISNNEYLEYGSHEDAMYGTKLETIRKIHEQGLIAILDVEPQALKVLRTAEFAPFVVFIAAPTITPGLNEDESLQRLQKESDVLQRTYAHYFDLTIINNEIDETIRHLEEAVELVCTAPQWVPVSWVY
Chain of UniProt Q9EPJ9 (Q9EPJ9 whole entry): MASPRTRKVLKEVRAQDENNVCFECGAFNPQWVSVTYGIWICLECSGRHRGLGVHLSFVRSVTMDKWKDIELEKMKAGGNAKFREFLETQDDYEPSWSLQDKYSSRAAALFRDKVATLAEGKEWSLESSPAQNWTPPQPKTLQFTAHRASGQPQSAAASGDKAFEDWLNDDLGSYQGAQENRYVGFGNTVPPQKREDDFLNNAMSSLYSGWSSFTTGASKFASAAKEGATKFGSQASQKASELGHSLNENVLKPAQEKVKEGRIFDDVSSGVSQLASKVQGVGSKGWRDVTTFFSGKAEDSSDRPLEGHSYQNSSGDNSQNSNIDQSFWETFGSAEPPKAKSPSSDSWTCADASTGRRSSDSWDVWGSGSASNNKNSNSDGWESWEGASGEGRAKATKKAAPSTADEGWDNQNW
Chain of UniProt Q80ZM8 (Q80ZM8 whole entry): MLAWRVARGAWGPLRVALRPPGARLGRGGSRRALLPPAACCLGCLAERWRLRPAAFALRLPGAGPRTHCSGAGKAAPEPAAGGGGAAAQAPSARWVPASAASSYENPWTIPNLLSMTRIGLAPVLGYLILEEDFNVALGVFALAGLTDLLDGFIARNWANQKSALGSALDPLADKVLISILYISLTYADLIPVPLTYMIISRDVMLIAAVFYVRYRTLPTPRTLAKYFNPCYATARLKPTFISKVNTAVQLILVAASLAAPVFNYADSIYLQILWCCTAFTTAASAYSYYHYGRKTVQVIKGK
Chain of UniProt Q8VCC2 (Q8VCC2 whole entry): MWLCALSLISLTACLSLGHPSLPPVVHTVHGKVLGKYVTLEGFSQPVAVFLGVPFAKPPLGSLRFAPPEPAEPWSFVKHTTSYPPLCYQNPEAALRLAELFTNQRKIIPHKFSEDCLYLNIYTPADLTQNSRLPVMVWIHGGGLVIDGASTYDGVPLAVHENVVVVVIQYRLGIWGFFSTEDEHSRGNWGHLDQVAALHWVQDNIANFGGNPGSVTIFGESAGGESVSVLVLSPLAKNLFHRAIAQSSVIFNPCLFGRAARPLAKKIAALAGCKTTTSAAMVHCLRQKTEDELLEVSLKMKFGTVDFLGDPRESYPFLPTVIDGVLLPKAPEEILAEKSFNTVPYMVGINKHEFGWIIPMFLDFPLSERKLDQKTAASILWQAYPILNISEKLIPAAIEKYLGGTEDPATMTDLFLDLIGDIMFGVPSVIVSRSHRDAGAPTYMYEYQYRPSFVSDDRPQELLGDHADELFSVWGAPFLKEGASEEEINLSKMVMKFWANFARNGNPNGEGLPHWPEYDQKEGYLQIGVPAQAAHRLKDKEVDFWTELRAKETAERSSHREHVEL
Chain of UniProt Q6P9R2 (Q6P9R2 whole entry): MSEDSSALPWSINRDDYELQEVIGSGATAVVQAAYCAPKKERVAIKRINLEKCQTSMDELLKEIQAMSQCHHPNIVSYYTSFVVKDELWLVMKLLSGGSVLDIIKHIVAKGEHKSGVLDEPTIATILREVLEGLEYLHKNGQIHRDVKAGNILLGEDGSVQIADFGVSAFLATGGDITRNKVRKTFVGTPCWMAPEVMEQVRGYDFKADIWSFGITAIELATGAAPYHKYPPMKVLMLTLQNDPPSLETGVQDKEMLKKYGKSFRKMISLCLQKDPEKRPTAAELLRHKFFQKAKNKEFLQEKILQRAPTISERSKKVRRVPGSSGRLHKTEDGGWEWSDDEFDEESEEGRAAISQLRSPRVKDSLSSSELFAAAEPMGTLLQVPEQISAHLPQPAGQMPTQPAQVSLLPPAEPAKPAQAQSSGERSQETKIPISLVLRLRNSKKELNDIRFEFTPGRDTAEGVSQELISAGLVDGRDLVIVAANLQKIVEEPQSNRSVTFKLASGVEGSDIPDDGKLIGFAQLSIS
Chain of UniProt O54781 (O54781 whole entry): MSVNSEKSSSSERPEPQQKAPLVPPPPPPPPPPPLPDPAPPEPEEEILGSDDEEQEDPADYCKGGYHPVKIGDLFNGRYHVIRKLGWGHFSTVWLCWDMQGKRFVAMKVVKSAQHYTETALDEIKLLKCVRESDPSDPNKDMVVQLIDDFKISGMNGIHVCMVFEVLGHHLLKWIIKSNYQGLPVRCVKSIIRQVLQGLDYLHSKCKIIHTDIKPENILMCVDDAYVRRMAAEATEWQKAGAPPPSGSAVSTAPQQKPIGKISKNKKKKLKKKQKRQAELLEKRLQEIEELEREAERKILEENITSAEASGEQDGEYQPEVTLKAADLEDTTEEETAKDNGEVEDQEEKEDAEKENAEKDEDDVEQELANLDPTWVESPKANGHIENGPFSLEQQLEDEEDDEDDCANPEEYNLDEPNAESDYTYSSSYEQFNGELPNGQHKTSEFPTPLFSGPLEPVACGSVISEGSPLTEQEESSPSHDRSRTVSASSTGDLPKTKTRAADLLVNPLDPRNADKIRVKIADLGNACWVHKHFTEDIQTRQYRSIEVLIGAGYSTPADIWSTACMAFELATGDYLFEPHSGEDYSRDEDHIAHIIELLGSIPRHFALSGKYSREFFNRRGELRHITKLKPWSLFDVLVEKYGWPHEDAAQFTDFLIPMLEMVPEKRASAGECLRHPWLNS
Chain of UniProt Q9R233 (Q9R233 whole entry): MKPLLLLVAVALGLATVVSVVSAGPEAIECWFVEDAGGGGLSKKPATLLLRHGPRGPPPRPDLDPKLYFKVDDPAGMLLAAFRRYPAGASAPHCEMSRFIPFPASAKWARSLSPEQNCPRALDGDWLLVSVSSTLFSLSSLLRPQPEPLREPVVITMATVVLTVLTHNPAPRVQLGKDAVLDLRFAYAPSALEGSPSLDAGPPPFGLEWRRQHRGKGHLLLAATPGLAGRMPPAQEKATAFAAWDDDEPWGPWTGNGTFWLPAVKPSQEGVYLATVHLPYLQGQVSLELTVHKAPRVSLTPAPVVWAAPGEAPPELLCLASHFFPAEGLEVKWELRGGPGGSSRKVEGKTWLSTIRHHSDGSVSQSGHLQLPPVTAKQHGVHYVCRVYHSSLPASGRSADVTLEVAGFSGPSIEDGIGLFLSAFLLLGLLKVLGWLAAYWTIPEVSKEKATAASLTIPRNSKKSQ
Chain of UniProt O70291 (O70291 whole entry): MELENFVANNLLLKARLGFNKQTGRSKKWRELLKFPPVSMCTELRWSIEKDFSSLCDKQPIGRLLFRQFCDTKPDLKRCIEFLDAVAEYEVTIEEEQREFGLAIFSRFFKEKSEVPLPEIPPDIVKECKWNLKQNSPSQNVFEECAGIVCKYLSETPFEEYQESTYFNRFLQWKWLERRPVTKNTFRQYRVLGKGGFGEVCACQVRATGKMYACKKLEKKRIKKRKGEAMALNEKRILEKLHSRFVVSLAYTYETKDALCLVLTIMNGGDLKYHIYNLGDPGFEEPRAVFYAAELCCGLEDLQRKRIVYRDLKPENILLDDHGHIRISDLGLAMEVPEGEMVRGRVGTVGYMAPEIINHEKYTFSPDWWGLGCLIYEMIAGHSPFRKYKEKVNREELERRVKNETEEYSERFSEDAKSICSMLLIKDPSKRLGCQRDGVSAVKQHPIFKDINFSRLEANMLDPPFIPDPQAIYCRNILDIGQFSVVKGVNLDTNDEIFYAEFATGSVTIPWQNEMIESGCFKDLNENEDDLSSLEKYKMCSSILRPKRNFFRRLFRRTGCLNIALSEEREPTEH

| Target | log2 fold change |
| --- | --- |
| UniProt Q6P9R2 (peptide sequence: EVLEGLEYLHK, peptide start residue: 129) | -0.823 |
| UniProt Q80ZM8 (peptide sequence: YFNPCYATAR, peptide start residue: 227) | 1.12 |
| UniProt Q8BGS7 (peptide sequence: LFQLPTPPLSR, peptide start residue: 35) | 0.348 |
| UniProt Q9EPJ9 (peptide sequence: DVTTFFSGK, peptide start residue: 289) | 0.513 |
| UniProt Q8VCC2 (peptide sequence: LAELFTNQR, peptide start residue: 97) | -0.315 |
| UniProt O70291 (peptide sequence: DLKPENILLDDHGHIR, peptide start residue: 311) | -1.62 |
| UniProt O70589 (peptide sequence: FTSSPGLSTEDLKR, peptide start residue: 48) | -2.83 |
| UniProt Q61083 (peptide sequence: LLGQGAFGR, peptide start residue: 361) | -1.9 |
| UniProt Q9R233 (peptide sequence: GKGHLLLAATPGLAGR, peptide start residue: 215) | -1.39 |
| UniProt A6X919 (peptide sequence: AGTAAPAPDGLAGR, peptide start residue: 60) | 0.335 |
| UniProt O54781 (peptide sequence: HFTEDIQTR, peptide start residue: 500) | -1.82 |
